The structures appear in SMILES notation. Where “and” joins values, the source holds several entries; their conditions need not be identical. Equal values may be shown once. Screen size: about 320,000 compounds; about 2,100 (0.66%) were called active.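 The calls were made as follows: active = inhibition above the mean inhibition of all tested compounds plus 3 SD, set per campaign (cut at about 40% in these data); inactive = the rest.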 Many of the other results were omitted from the sample, so actives are more common in it than they were. Where a structure was tested more than once in an assay, its records may differ in their call.

Induced myeloid leukemia cell differentiation protein Mcl-1 (Homo sapiens), sequence (Q07820 whole entry, looked up): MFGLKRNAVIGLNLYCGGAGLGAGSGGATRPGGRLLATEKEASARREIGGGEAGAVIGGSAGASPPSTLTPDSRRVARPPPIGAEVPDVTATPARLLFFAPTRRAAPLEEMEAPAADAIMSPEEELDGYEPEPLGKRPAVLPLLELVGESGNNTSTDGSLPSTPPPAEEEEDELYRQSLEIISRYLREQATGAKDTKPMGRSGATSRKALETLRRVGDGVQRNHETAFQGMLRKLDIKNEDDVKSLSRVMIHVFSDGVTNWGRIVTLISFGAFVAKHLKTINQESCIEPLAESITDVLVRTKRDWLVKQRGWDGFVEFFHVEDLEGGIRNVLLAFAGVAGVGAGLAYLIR

This experiment addresses Induced myeloid leukemia cell differentiation protein Mcl-1 (Homo sapiens) (UniProt Q07820). Put plainly: inhibitors of MCL1 binding to BIM-BH3, primary screen, biochemical, fluorescence polarization (AID 2057).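 Also: 0% = DMSO wells and 100% = unlabeled Bim-BH3 peptide control; higher means more loss of mP so more displacement of Bim peptide.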 The settings on record: GST-MCL1 / FITC-Bim-BH3 fluorescence polarization; at 10.9 µM; stronger effect = higher value. A general note: Polarisation of emitted light reports the rotation of a fluorescent probe.
One may read the inhibition as the drop in the measured response relative to a control, in per cent. For the compound `CCOC(=O)C1CCN(C(=O)Nc2ccc(C)c(Cl)c2)CC1`, the inhibition is 4.72% (inactive).
As for `CC(C)c1csc(CN2CCC(CO)(Cc3ccccc3)CC2)n1`, the figure is 8.03% (inactive); as for `Nc1nc(NCC(=O)O)nc(N2CCCCCC2)c1[N+](=O)[O-]`, 1.22% (inactive).
As for `COc1cc(SC)ccc1C(=O)Nc1cc(C)ccn1`, the figure is 0.12% (inactive); as for `Cc1sc(NC(=S)NC(=O)c2cccs2)nc1-c1ccc(CC(C)C)cc1`, -5.44% (inactive).
Next, `Cc1ccc(/C=N/NC(=O)COc2ccccc2-c2ccccc2)cc1`: 66.9% (active); `CC(=O)c1ccc(N2C(=NC(=O)C(C)C)SC3CS(=O)(=O)CC32)cc1` (stereo not given): 2.13% (inactive); `Cc1cc(N2CCN(S(=O)(=O)c3ccc(C)c(C)c3)CC2)c2ccccc2n1`: -2.07% (inactive).
For the compound `CCn1c(SCc2cc(=O)n3ccsc3n2)nc2ccccc21`, the inhibition was 8.95% (inactive).
Turning to `O=C(COC(=O)/C=C/c1ccc(S(=O)(=O)N2CCCCCC2)cc1)NCc1ccccc1Cl`, the inhibition is 5.88% (inactive).
Next, `COCCn1c(N)c(N(Cc2ccccc2)C(=O)C2CCCCC2)c(=O)[nH]c1=O`: 0.45% (inactive).
As for `c1ccc(CSc2nnc(-c3ccco3)c(-c3ccco3)n2)cc1`, the inhibition is 82.3% (active).
Next, `COc1cccc(NC(=O)C2C(c3ccccc3)C2(Cl)Cl)c1` (stereo not given): 6.86% (inactive); `Cc1cc(C)c(CN2CCN(C(=O)Cn3ccc(NC(=O)OCc4ccccc4)nc3=O)CC2)c(C)c1`: 2.72% (inactive).
Next, `CCN(CC)S(=O)(=O)c1ccc2[nH]c(=O)cc(C(=O)N(C)C3CCS(=O)(=O)C3)c2c1` (stereo not given): 7.4% (inactive).
Next, `CCn1c(SCc2ccccc2)nc2cc(OC)c(OC)cc2c1=O`: 3.42% (inactive); `Cc1cc(OCc2cc(C(=O)NCc3cc(C(C)C)no3)no2)cc(C)c1Cl`: 6.88% (inactive); `COc1ccc(C2CC(c3ccc(C)cc3)Nc3nc(N)nn32)cc1` (stereo not given): -0.86% (inactive).
In the case of `CC(=O)N1c2ccc(S(=O)(=O)N3CCC(C(=O)NC4CCCCC4C)CC3)cc2CC1C` (stereo not given), the inhibition was 2% (inactive).
Next, `Cc1oc2c(c1C(=O)N1CCOCC1)C(=O)c1ccccc1C2=O`: -4.11% (inactive); `COc1ccc2nc(SCc3ccccc3)nc(C)c2c1`: 1.99% (inactive); `O=C(NCCC1CCCCN1S(=O)(=O)c1ccc(Cl)cc1)C(=O)NCc1ccco1` (stereo not given): 9.57% (inactive).
`CCCOc1ccc(Cl)cc1Nc1nc(NCCO)nc(N2CCCC2)n1`: the inhibition is 3.82% (inactive).
With `CCN(CC(=O)NC1CCS(=O)(=O)C1)S(=O)(=O)c1ccccc1` (stereo not given), the inhibition is -7.02% (inactive).
For the compound `COC(=O)[C@H]1[C@H]2C[C@H]3c4[nH]c5ccccc5c4CCN3C[C@@H]2CC[C@@H]1O`, the inhibition was 2.37% (inactive) and 78.5% (active).
`COc1ccc(S(=O)(=O)N2CCCCC2)cc1NC(=O)c1cc([N+](=O)[O-])ccc1N1CCOCC1`: the inhibition is 3.68% (inactive).
Next, `COc1ccc(CNc2nnnn2C)cc1`: 2.94% (inactive).
As for `O=C(N/N=C/c1cc(Cl)cc([N+](=O)[O-])c1O)C(O)(c1ccccc1)c1ccccc1`, the figure is 9.22% (inactive); as for `COC(=O)C1=C(C)Nc2ncnn2C1c1ccco1` (stereo not given), 9.97% (inactive).
As for `C=C1c2c(Cl)ccc(O)c2C(O)=C2C(=O)[C@]3(O)C(O)=C(C(N)=O)C(=O)[C@@H](N(C)C)[C@@H]3[C@@H](O)C12` (stereo not given in full), the figure is 87.2% (active); as for `COC(=O)c1sccc1NC(=S)Nc1ccc(C)cc1`, 13.5% (inactive); as for `O=C(C1=C(O)C(=O)N(Cc2ccccc2)C1c1cccnc1)c1ccco1` (stereo not given), 2.72% (inactive).
`O=C(C1=C(O)C(=O)N(c2ncccn2)C1c1cccs1)c1ccco1` (stereo not given): the inhibition is 117% (active).
As for `Cc1noc(C)c1-c1nc(CSc2ccc(Cl)cc2)no1`, the figure is 7.94% (inactive).
As for `CC(C)N(C(=O)COC(=O)c1ccccc1C(=O)N1CCN(c2ccc(F)cc2)CC1)C(C)C`, the figure is 11.2% (inactive); as for `Cc1cc(/C=C2\SC(=O)N(C)C2=O)c(C)n1-c1cccc(C(=O)O)c1`, 10.5% (inactive).
Take `O=C(CCNC(=O)C1CCN(S(=O)(=O)c2ccccc2)CC1)NC1CC1`: the inhibition is 1.06% (inactive).
As for `NS(=O)(=O)c1cccc(NC(=O)CC23CC4CC(CC(Br)(C4)C2)C3)c1`, the inhibition was -1.18% (inactive).
Next, `CCc1cc(CNC(=O)CC2C(=O)NCCN2Cc2ccccc2C(F)(F)F)on1` (stereo not given): 17.3% (inactive).
As for `CC(C)(C)OC(=O)NCCCC1=CC2=CC(=O)C(C)(OC(=O)c3ccco3)C(=O)C2=CO1` (stereo not given), the figure is 81.6% (active).
Next, `Cc1ccc(C(=O)NC(=S)NCCN2CCOCC2)cc1`: 6.07% (inactive).
Regarding `C=CCn1c(=S)[nH]c2scc(-c3ccco3)c2c1=O`, the inhibition was 67.4% (active).
Next, `COc1ccccc1N1CC(C(=O)NCCN2C(=O)S/C(=C\c3cccnc3)C2=O)CC1=O` (stereo not given): 14.4% (inactive).
As for `O=C(Nn1c(-c2ccc(Cl)cc2)nc2ccccc2c1=O)c1cccnc1Cl`, the figure is 5.2% (inactive).
Consider `COc1ccc(Nc2cc(Cl)ccc2C(=O)O)cn1`, for which the inhibition was 62.7% (active).
As for `CCC1SC2=NCCN2C1(O)c1ccc(Cl)cc1` (stereo not given), the figure is 7.57% (inactive); as for `CCCn1c(C2CCCN2c2nc(-c3ccc(OC)cc3)cs2)nc2ccccc21` (stereo not given), 11.8% (inactive); as for `CCc1nnc(SCc2cccc(F)c2)nc1CC`, 0.71% (inactive).
Next, `CC(=O)c1ccc(-c2ccc(Cn3c(C)nc4cc(N)c(C)nc43)cc2)cc1`: 8.3% (inactive).
Turning to `Nc1ccc(C(=O)OCC(=O)NC2CCCc3ccccc32)cc1[N+](=O)[O-]` (stereo not given), the inhibition is -14.1% (inactive).
As for `O=C(CCS(=O)(=O)c1ccccc1)NC1CCCC1`, the figure is -0.76% (inactive); as for `COc1ccc2oc(=O)c(C(=O)NCc3ccccn3)cc2c1`, 0.27% (inactive).
Next, `Cc1cccn2c(=O)c3cc(C#N)c(=O)n(CCCN4CCOCC4)c3nc12`: 23.2% (inactive); `COC(=O)CN(c1cccc(C(C)=O)c1)S(C)(=O)=O`: 0.97% (inactive); `O=C1c2ccccc2C(=O)c2c1cccc2N1CCN(CCO)CC1`: 60.6% (active).
Next, `Cc1cc(C)c(-c2csc(NC(=O)CCCc3nc4ccccc4c(=O)[nH]3)n2)c(C)c1`: -5.51% (inactive).
`Cc1cc(N2C(=O)C(O)=C(C(=O)c3ccc(C)o3)C2c2ccc(OCc3ccccc3)cc2)no1` (stereo not given): the inhibition is 10.4% (inactive).
As for `Cc1c(CC(=O)N2CCN(C(=O)C3COc4ccccc4O3)CC2)c(=O)oc2c(O)c(O)ccc12` (stereo not given), the inhibition was 57.5% (active).
Regarding `Cc1ccc(C(=O)O)cc1-c1ccc(/C=C2\SC(=O)N(CC(=O)Nc3ccc4c(c3)OCO4)C2=O)o1`, the inhibition is 56.2% (active).
As for `COc1ccc(-c2ccc(OC(=O)NC3CCS(=O)(=O)C3)cc2)cc1` (stereo not given), the figure is 5.93% (inactive); as for `N/C(=N\OC(=O)CCc1ccccc1)c1ccc(Cl)cc1`, 64.4% (active); as for `CC1(C)NC(=O)N(CC(=O)Nc2cc(C(F)(F)F)cc(C(F)(F)F)c2)C1=O`, -2.94% (inactive).
Next, `Cc1nc2cc(NC(=O)NCc3ccccc3)ccc2o1`: -6.46% (inactive).
Next, `COc1ccccc1N1CCN(C(=O)c2cc(=O)c3cc(C)cc(C)c3o2)CC1`: 0.82% (inactive); `Cc1ccc(C(=O)Nc2ccc3c(c2)OCO3)cc1S(=O)(=O)N1CCCCC1`: 7.58% (inactive).
For the compound `Cc1cccn2c(=O)c3cc(C(=O)NCCN4CCOCC4)c(=N)n(Cc4cccnc4)c3nc12`, the inhibition is 46.7% (active).
Turning to `NC(=O)C1=C[C@@H](c2ccc3c(c2)OCO3)C[C@@H](OCCCCO)O1`, the inhibition was 12.6% (inactive).
As for `CCNC(=O)CC1C(=O)N(c2ccc(OC)cc2)C(=S)N1CCc1ccncc1` (stereo not given), the inhibition was -3.91% (inactive).
Next, `CC1(C)CCc2nc(SCc3ccccc3)c(C#N)cc2C1`: -2.93% (inactive); `CCOC(=O)C1CCCN(C(=O)COc2ccc(N(C)S(=O)(=O)c3ccc(C)cc3)cc2)C1` (stereo not given): -2.82% (inactive); `C=CCNc1nnc(C)c2ccccc12`: -0.12% (inactive).
As for `CC(NCc1nc2ccccc2n1C)C12CC3CC(CC(C3)C1)C2` (stereo not given), the figure is -2.96% (inactive); as for `Cc1cc(C)nc(-n2ncc3c2CC(c2ccc(C(C)C)cc2)CC3=O)n1` (stereo not given), 2.19% (inactive); as for `Cc1ccc(C(=O)N/N=C\c2cc(Br)c(Br)o2)cn1`, 46% (active).
As for `O=C(Cc1ccc(-n2c(=O)c3sccc3n(Cc3ccc(F)cc3)c2=O)cc1)NCc1ccco1`, the inhibition is -2.64% (inactive).
As to `COc1ccccc1NC(=O)CSc1nc2sc3c(c2c(=O)n1-c1ccccc1)CCN(C)C3`, the inhibition is -0.79% (inactive).
For the compound `Cc1nc2cc(S(=O)(=O)C(F)(F)F)ccc2s1`, the inhibition is -1.41% (inactive).
As for `CC(C)OC(=O)CN1C(=O)C(=O)c2ccccc21`, the figure is 3.82% (inactive).
As to `O=C(CNC(=O)Cc1ccccc1)N=Nc1c(O)[nH]c2ccc(Br)cc12`, the inhibition is 4.04% (inactive).
On to `COC(=O)N/N=C/c1c[n+]([O-])c2ccccc2[n+]1[O-]`, for which the inhibition was 5.75% (inactive).
As for `O=C1c2ccccc2C(=O)N1CCC(O)C[N+](=O)[O-]` (stereo not given), the figure is 0.99% (inactive).
Next, `COCCn1c(N)c(NCc2ccccc2)c(=O)[nH]c1=O`: 73.5% (active); `C=CCc1cccc(/C=N/NC(=O)COc2ccc(-n3cnnn3)cc2)c1O`: 11.2% (inactive).
As for `COc1ccc(Nc2ccc([N+](=O)[O-])cn2)cn1`, the figure is 48.7% (active); as for `CCOc1cc(C(=S)N2CCOCC2)ccc1OS(=O)(=O)c1ccc(Br)cc1`, 2.62% (inactive).
Consider `CCOC(=O)c1c(NC(=O)/C=C/c2ccco2)sc(C)c1C`, for which the inhibition was -7.18% (inactive).
As for `CC1(OC(=O)C2CCCC2)C(=O)C=C2C=C(c3ccc(C#N)cc3)OC=C2C1=O` (stereo not given), the figure is 26.9% (inactive); as for `OCC1(Cc2ccccc2C(F)(F)F)CCN(Cc2ccncc2)CC1`, 4.27% (inactive); as for `O=C(CSc1ncccn1)N1CCCC1`, 9.67% (inactive).
As for `CC(=O)c1ccc(NC(=O)CCc2nnc3ccc(NCc4ccco4)nn23)cc1`, the figure is 2.1% (inactive).
Take `Cc1cccc[n+]1CC(=O)c1ccccc1`: the inhibition was 9.96% (inactive).
Next, `CCN(CC(=O)NCc1cccs1)c1nnnn1-c1ccccc1`: 3.16% (inactive); `Oc1ccc(C2Nc3cccc4cccc(c34)N2)cc1`: 26.6% (inactive).
Turning to `COc1ccc(NC(=O)c2cc(-c3ccc(C)o3)nc3ccccc23)cc1`, the inhibition is 22.5% (inactive).
In the case of `CC1CC(=O)N(CC(=O)Nc2cccc(Cl)c2)c2ccccc2S1(=O)=O` (stereo not given), the inhibition is -4.67% (inactive).

These data come from PubChem BioAssay AID2057 (The Scripps Research Institute Molecular Screening Center, 2009).
